Test results as given in PubChem BioAssay (Tox21).
Results filed as inconclusive are left out. A number with no mark means an inactive call. The call rests on the fitted dose curve; in most records, active means well fitted cell-killing curve with a large enough effect in the repeat runs; inconclusive means weak or mixed curves; inactive means flat fitted curve, though single readings scatter.

test: qHTS assay to identify small molecule antagonists of the estrogen related receptor (ERR) signaling pathway - cell viability counter screen (AID 1224818); settings: ERR reporter cell line viability counter screen; series mostly up to 46.1 µM; viability change, negative = cytotoxic: at the top concentration
Description: National Center for Advancing Translational Sciences [NCATS]
NIH Chemical Genomics Center [NCGC]
U.S. Environmental Protection Agency [EPA]
National Institutes of Environmental Health Sciences [NIEHS]
National Toxicology Program [NTP]
U.S. Food and Drug Administration [FDA]
Estrogen related receptors (ERRs), the first orphan nuclear receptors discovered, play an important role in the control of cellular energy metabolism. ERRs are required for high-energy production in response to the environmental challenges. ERR-alpha was also identified as an adverse marker for breast cancer progression; ERR-alpha-positive tumors have a poor prognosis. To screen and to identify environmental compounds that perturb the ERR signaling pathways could provide valuable information for potential therapeutic or preventive measures in the treatment of metabolic disease. To differentiate true ERR antagonists or agonist from cytotoxic substances, the assay is multiplexed with cell viability assay.
Tox21 Assay Protocol Summary:
The ERR cells were dispensed at 2,000 cells/5 ul/well in 1536-well white plates using a Multidrop dispenser. After the assay plates were incubated at a 37 C/5% CO2 incubator for 6 hours, 23 nL of compounds dissolved in DMSO, positive and negative controls or DMSO only was transferred to the assay plate by a pin tool. The plates were incubated at 37 C for 17.5 hours. 1 ul/well of CellTiter-Fluor reagent was added into the assay plates using a Flying Reagent Dispenser. After 30 min incubation at 37 C/5% CO2, the fluorescence intensity in the plates was measured using a ViewLux plate reader.
On the % scale 0 is the no-effect control and ±100 the full control effect.

Row | SMILES | viability change, negative = cytotoxic [%]
1 | COc1ccccc1N1CCN(CCCNc2cc(=O)n(C)c(=O)n2C)CC1 | -2.74
2 | CC(C)NCC(O)COc1ccc(CCOCC2CC2)cc1 (configuration not stated) | 4.61
3 | CN(C)CC[C@@H](c1ccc(Cl)cc1)c1ccccn1 | 1.07
4 | O=C1N(c2ccccc2)c2ccccc2C1(Cc1ccncc1)Cc1ccncc1 | 3.14
5 | O=C(O)CN(CCN(CC(=O)O)CC(=O)O)CCN(CC(=O)O)CC(=O)O | 3.49
6 | CC(=O)Oc1cc(C(C)C)c(OCCN(C)C)cc1C | 10.5
7 | CC1=C(CC(=O)O)c2cc(F)ccc2/C1=C\c1ccc(S(C)(=O)=O)cc1 | -6.06
8 | CN1CCN(C2=Nc3ccccc3Oc3ccc(Cl)cc32)CC1 | -5.34
9 | CCCCNc1cc(C(=O)O)cc(S(N)(=O)=O)c1Oc1ccccc1 | 6.12
10 | C[C@]12CCC(=O)C=C1CC[C@@H]1[C@@H]2CC[C@@]2(C)[C@H]1CC[C@]2(O)C(=O)CO | 10.4
11 | CO[C@@]1(NC(=O)CSCC#N)C(=O)N2C(C(=O)O)=C(CSc3nnnn3C)CS[C@@H]21 | 13.6
12 | Cc1nnc(SCC2=C(C(=O)O)N3C(=O)[C@@H](NC(=O)Cn4cnnn4)[C@H]3SC2)s1 | 9.34
13 | CCCN(CCC)C(=O)C(CCC(=O)O)NC(=O)c1ccccc1 (configuration not stated) | 8.6
14 | CNCCC(Oc1ccccc1OC)c1ccccc1 (configuration not stated) | 12.3
15 | NC1=NCC2c3ccccc3Cc3ccccc3N12 (configuration not stated) | 11.1
16 | NC/C=C/C(=O)O | 2.04
17 | CN1CCC[C@@H]1Cc1c[nH]c2ccc(CCS(=O)(=O)c3ccccc3)cc12 | -18.3
